Among the data in PubChem BioAssay (NCI) are growth values, retold here.

Structures are written as SMILES. Compounds without any hit were thinned out: in the full panel of roughly 83,000, 20% have a hit.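 Assay: single dose, 48 h. Readout: percent growth (0 = no net growth; negative = cell death). Active: <10.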 Activity calls are given as the source filed them.

The assay relates to T-47D breast. Description: NCI-60 one-dose screen, 48 h (100 = growth as untreated, 0 = no growth, -100 = all killed). To be noted: 10 µM. As to the method: Growth inhibition of the T-47D human tumor cell line is measured as a screen for anti-cancer activity. Cells are grown in 96 well plates and exposed to the test compound for 48 hours. Compounds are tested at a single concentration, which is 10^-5 M for most compounds. The reported endpoint is percent growth (GI% or GIPRCNT), where numbers from 0 - 100% represent growth inhibition, and numbers from -100% - 0 represent cell death. For example, a value of 40 represents 60% growth inhibition. A value of 0 means no net growth occurred over the course of the experiment. A value of -40 indicates 40% of cells at the beginning of the experiment died by the end of the experiment. A value of -100 means all cells are dead at the end of the experiment.
NCI-60 Human Tumor Cell Lines Screen was performed using the standard one-dose NCI protocol, which is described in more detail at https://dtp.cancer.gov/discovery_development/nci-60/default.htm.
Compounds with GIPRCNT values below 10 were considered active. Activity score was based on GIPRCNT using the following formula: […]
Score is 0 for GIPRCNT values of 100 or above, 50 for GIPRCNT values of 0, and 100 for GIPRCNT values of -100.
With `COC(=O)c1c(-c2ccccc2)csc1NC(=O)c1c(-c2ccccc2)noc1C`, the growth was 71.8% (inactive).

As for `CC(=O)O[C@]1(C)CC[C@H]2[C@H](CNCCc3ccc(Cl)cc3)C(=O)O[C@@H]2C2=C(C)C(=O)C[C@H]21`, the growth is 92.3% (inactive).

In the case of `CSc1nn(-c2ccccc2)c2ncnc(Oc3ccc(C)cc3)c12`, the growth was 83.4% (inactive).

As for `COc1ccc(/C=C2/CN(CCC#N)C/C(=C\c3ccc(OC)cc3)C2=O)cc1`, the growth is 39.4% (inactive).

Regarding `O=[N+]([O-])c1cccc(N=Cc2ccc3c(c2)OCO3)c1`, the growth is 103% (inactive).

On to `COc1ccc(/C=C/C(=O)Nc2ccc(-c3nc4ccc(OC)cc4s3)cc2)cc1`, for which the growth was 101% (inactive).

Take `COc1ccc2c(c1)N(CCO)C1=C(C(=O)OC1)C2c1ccccc1` (stereo not given): the growth is 37.6% (inactive).

Regarding `COc1ccc2c(c1)sc1nc(-c3ccccc3)c(-c3ccsc3)n12`, the growth is 57% (inactive).

For the molecule `Cn1c([N+](=O)[O-])cnc1/C=C1\Oc2ccccc2C1=O`, the growth is 87.3% (inactive).

On to `N#CCCN1C/C(=C/c2ccccc2)C(=O)/C(=C/c2ccccc2)C1`, for which the growth is 68% (inactive).

`COc1ccc(-c2nn(-c3cccc(NC(=O)Nc4ccccc4)c3)cc2-c2ccncc2)cc1Cl`: the growth was 30.9% (inactive).

Turning to `CCC(=O)N1C/C(=C/c2ccc(Cl)cc2)C(=O)/C(=C/c2ccc(Cl)cc2)C1`, the growth is 26% (inactive).

`CCCCCCCCCCCCCCCC(=O)OC1[C@@H](OC(=O)CCCCCCCCCCCCCCC)[C@@H](C(=O)N[C@@H](CCCCN)C(=O)OC)O[C@H]1n1cnc2c(=O)[nH]c(NC(=O)C(C)C)nc21` (stereo not given in full): the growth is 88.2% (inactive).

As to `COc1cc(/C=C/C(=O)c2ccc(Cl)cc2)ccc1OS(=O)(=O)c1ccc(C)cc1`, the growth was 76.8% (inactive).

As for `CC/C(=N\N=C(/CC)c1ccc(Br)cc1)c1ccc(Br)cc1`, the growth was 83% (inactive).

In the case of `Clc1nc(Cl)c2c(ncn2C/C=C\Cn2cnc3c(Cl)nc(Cl)nc32)n1`, the growth was -47% (active).

On to `COc1cc(-c2cc(/C=C/C(=O)c3ccc(N)cc3)[nH]n2)cc(OC)c1OC`, for which the growth is 5.11% (active).

For `Clc1ccccc1N=Cc1ccc2c(c1)OCO2`, the growth is 109% (inactive).

Take `CCOC(=O)N1C=CC2C=CC1C1C=CC=CC2N1C(=O)OCC` (stereo not given): the growth is 98.9% (inactive).

Consider `COc1cccc(-c2cc(-c3cccc(NS(C)(=O)=O)c3)nc(N)c2C#N)c1O`, for which the growth was 52% (inactive).

For `Cc1nc2ccc(CN(C)c3ccc(C(=O)N[C@@H](CCC(=O)O)C(=O)O)s3)cc2c(=O)[nH]1`, the growth was 55.4% (inactive).

For the molecule `O=C(Nc1ccncc1)C(=O)c1cn(S(=O)(=O)c2cccc(Cl)c2)c2ccccc12`, the growth was 70% (inactive).

On to `CC[C@H]1CCC/C=C/[C@@H]2C[C@H](O)C[C@H]2[C@H](O)/C=C/C(=O)O1`, for which the growth is -81.1% (active).

For `CC(=O)[C@H]1CC[C@H]2[C@@H]3CCC4=CC(=O)C=C[C@]4(C)[C@H]3CC[C@]12C`, the growth was 86.8% (inactive).

As to `COc1cc(Cl)cc(-c2nn(-c3cccc(NC(=O)Nc4cc(C(F)(F)F)cc(C(F)(F)F)c4)c3)cc2-c2ccncc2)c1`, the growth was 6.56% (active).

As for `CC(=O)c1cc(Br)ccc1O`, the growth was 114% (inactive).

Turning to `COc1ccc2c(c1)O/C(=C\c1ncc([N+](=O)[O-])n1C)C2=O`, the growth was 76.5% (inactive).

Consider `O=C1/C(=C/c2ccc([N+](=O)[O-])o2)Oc2ccccc21`, for which the growth is 8.17% (active).

As to `O=c1[nH]c(-c2ccc(Cl)cc2)nc2sc3c(c12)CCCC3`, the growth is 64.4% (inactive).

For the molecule `Clc1cccc(-c2nc(-c3cccs3)no2)c1`, the growth is 66.7% (inactive).

On to `Cc1ccc(N=Nc2c(N)nc(N)[nH]c2=O)cc1C`, for which the growth was 96% (inactive).

Regarding `C#Cc1ccc(-n2c(/C=C/c3ccc4ccccc4c3)nc3ncccc3c2=O)cc1`, the growth is 42.7% (inactive).

For the molecule `O=S(=O)(NCCNc1nccc(-c2c(-c3ccc(F)cc3)nc3sccn23)n1)c1ccc2ccccc2c1`, the growth is 61.9% (inactive).

Take `C#Cc1ccc(-n2c(/C=C/c3ccc(O)cc3)nc3ncccc3c2=O)cc1`: the growth was 67.4% (inactive).

On to `CCN(CC)CCSCCN(CC)CC`, for which the growth is 94% (inactive).

With `COc1ccc(-c2nn(-c3cccc(NC(=O)Nc4cc(C(F)(F)F)cc(C(F)(F)F)c4)c3)cc2-c2ccncc2)cc1Cl`, the growth was 2.31% (active).

On to `C(CCCC1=NCCO1)CCCC1=NCCO1`, for which the growth is 109% (inactive).

Take `CSc1nc(=O)n(Cc2ccc(Cl)cc2)c(=O)[nH]1`: the growth was 90.1% (inactive).

Turning to `CSc1cc(SC)ncn1`, the growth was 105% (inactive).

In the case of `CCOCC(=O)C(C#N)c1ccc(Cl)c(Cl)c1` (stereo not given), the growth is 124% (inactive).
